High-throughput results (PubChem BioAssay)
Hits are enriched below; roughly 1.5% of the tested compounds scored in any of these assays.
MCL1 BIM primary – inhibitors of MCL1 binding to BIM-BH3, primary screen, biochemical, fluorescence polarization. Induced myeloid leukemia cell differentiation protein Mcl-1 (Homo sapiens), Q07820. GST-MCL1 / FITC-Bim-BH3 fluorescence polarization. inhibition, % at 10.9 µM. 0.68% of 320,000 active. AID 2057, 2009;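 active = inhibition above the mean inhibition of all tested compounds plus 3 SD, set per campaign, cut at about 40% in these data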;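 note: higher means more loss of mP so more displacement of Bim peptide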
eLon inh – inhibitors of E. coli Lon protease, primary screen, biochemical, fluorescence polarization | purified E. coli Lon protease | inhibition, % at 7.94 µM | 0.42% of 360,000 active | AID 602123, 2011; in the data active = inhibition above about 13%, passing the limit was not always enough
Target sequence (P0A9M0 whole entry, looked up): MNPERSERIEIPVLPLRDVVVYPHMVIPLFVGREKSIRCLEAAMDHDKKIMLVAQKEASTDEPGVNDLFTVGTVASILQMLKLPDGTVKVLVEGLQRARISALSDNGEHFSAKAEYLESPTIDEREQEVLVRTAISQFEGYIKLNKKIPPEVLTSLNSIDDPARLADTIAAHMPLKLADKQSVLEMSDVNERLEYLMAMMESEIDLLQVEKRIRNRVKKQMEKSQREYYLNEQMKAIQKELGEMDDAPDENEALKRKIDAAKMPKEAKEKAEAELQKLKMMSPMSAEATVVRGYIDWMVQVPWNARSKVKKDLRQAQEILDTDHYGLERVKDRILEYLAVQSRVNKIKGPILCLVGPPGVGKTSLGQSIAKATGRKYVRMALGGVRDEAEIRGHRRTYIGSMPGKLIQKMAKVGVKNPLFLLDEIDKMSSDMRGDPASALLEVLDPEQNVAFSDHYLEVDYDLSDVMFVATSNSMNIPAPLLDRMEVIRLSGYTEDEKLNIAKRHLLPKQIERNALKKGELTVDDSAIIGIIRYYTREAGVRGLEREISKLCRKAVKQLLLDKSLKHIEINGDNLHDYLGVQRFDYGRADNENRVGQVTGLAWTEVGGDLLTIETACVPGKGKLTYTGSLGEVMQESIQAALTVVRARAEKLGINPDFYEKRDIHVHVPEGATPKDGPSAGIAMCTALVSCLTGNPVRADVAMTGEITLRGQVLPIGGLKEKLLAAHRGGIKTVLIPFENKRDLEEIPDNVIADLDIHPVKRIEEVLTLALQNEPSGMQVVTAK
Bcl-xL primary – inhibitors of human Bcl-xL, primary screen, biochemical, fluorescence polarization, HTS. inhibition, % at 10.9 µM. 0.7% of 320,000 active. GST-Bcl-xL / FITC-Bim BH3 peptide fluorescence polarization. Bcl-2-like protein 1 (Homo sapiens), Q07817. AID 2129, 2009;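 active = inhibition above the mean of all tested compounds plus 3 SD, cutoff set per campaign, cut at about 30% in these data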;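 note: inhibitors lower millipolarization by displacing the labeled peptide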
MEX-5 binding – MEX-5 zinc finger RNA-binding disruptors – biochemical, C. elegans, fluorescence polarization, MLPCN library, primary screen; Zinc finger protein mex-5 (Caenorhabditis elegans), Q9XUB2; MEX-5/FITC-TCR2 RNA binding; hits give low values; activity score (negative = inhibition of binding), % at 10 µM; 0.38% of 300,000 active;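 active = inhibition past about -25% in most replicates, and total fluorescence under double the plate's negative control median, limit read from the data; inconclusive = replicates evenly split on the limit, or fluorescence at least double controls; inactive = too little inhibition in most replicates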
EBV gp42 inh – Epstein-Barr virus gp42 inhibitors, primary screen, biochemical, uHTS, fluorescence polarization; inhibition, % (tested at 21.74 µM); Glycoprotein 42 (Epstein-Barr virus (strain AG876)), Q1HVG2; 0.42% of 220,000 active; Fluorescence polarization binding assay, mP read-out; in the data active = inhibition above about 50%
GLD-1 TGE inh – GLD-1/TGE RNA complex disruptors, primary screen, biochemical, fluorescence polarization; purified GLD-1 + fluorescein TGE RNA; inhibition, % at 5.96 µM; 0.44% of 320,000 active;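 active = percent inhibition above a per-plate cutoff, the plate mean of test compounds plus 3 SD, cut at about 30% in these data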
Of the large screens only hits and unclear results are named; the others gave an inactive call.

CCCCOC(=O)c1ccc(N=Nc2c(C)c(C#N)c(O)[nH]c2=O)cc1	MEX-5 binding -63
O=C(COC(=O)CCC(=O)c1cccs1)Nc1cccc(F)c1	none (no result: MEX-5 binding, EBV gp42 inh)
CN1/C(=C\C=C(/C#N)C(=O)Nc2ccccc2F)C(C)(C)c2ccccc21	MEX-5 binding -38.7
COc1ccc(Cn2cc3c(-c4ccc(F)cc4)nnc-3c3cc(OC)c(OC)cc32)cc1	Bcl-xL primary 47 (no result: MEX-5 binding)
CC(=O)c1cc2cc(O)ccc2o1	none (no result: MEX-5 binding)
COc1ccc(C2C(C#N)=C(N)OC3=C2C(=O)CC(C)(C)C3)cc1 (stereo unspecified)	Bcl-xL primary 51
COc1cc(/C=N/NC(=O)C2=NNC(=O)C2C)ccc1O (stereo unspecified)	none
O=C1CSC(c2ccccn2)N1c1ccc(C(F)(F)F)cc1 (stereo unspecified)	none
CCN(CC)c1ccc2cc(-c3nnc(-c4ccccc4)o3)c(=O)oc2c1	MEX-5 binding inconclusive
OC[C@@H]1CN(CCN2CCOCC2)C[C@H](n2cnc3c(Nc4ccccc4)ncnc32)O1	none (no result: MCL1 BIM primary, Bcl-xL primary, MEX-5 binding, EBV gp42 inh, GLD-1 TGE inh)
CC(=O)N1CCN(c2nc(-c3ccco3)c3c(c2C#N)CC(C)(C)SC3)CC1	none
CCOC(=O)c1cc2c(=O)n3ccccc3nc2n(C(C)C)c1=NC(=O)c1ccncc1	MEX-5 binding -32
CCCCNc1ccc2c(c1)C1CC2CCN1C(=O)OCc1ccccc1 (stereo unspecified)	none (no result: MCL1 BIM primary, Bcl-xL primary, MEX-5 binding, EBV gp42 inh, GLD-1 TGE inh)
COc1cc(NC(=O)Cn2ncc3c2-c2ccccc2OC3)cc(OC)c1OC	Bcl-xL primary 172
N#Cc1ccsc1NC(=O)CSc1ncn[nH]1	none
CN(C)c1ccc(/C=c2/sc3n(c2=O)NC2(c4ccccc4)N(C)C(=O)N(C)C2(c2ccccc2)N=3)cc1 (stereo unspecified)	EBV gp42 inh 50 (no result: eLon inh)
O=C(Nc1cccc(F)c1)N1CCCC(CNS(=O)(=O)Cc2ccccc2)C1 (stereo unspecified)	none
CC(=O)Nc1ccc(NC(=O)CSc2nnc(C)n2-c2ccccc2)cc1	none (no result: EBV gp42 inh)
CCOC(=O)C1CCCN(c2nc3ccccc3nc2C(C#N)C(=O)NCc2ccccc2)C1 (stereo unspecified)	EBV gp42 inh 54
COc1cccc(NC(=S)NCc2ccc3c(c2)cc(C)n3C)c1	none (no result: MCL1 BIM primary, Bcl-xL primary, GLD-1 TGE inh)
Nc1ccc2nc(CN3CCOCC3)[nH]c2c1	MEX-5 binding -64
Cc1oc2ccc(O)cc2c1C(=O)c1ccccc1	none (no result: EBV gp42 inh)
O=C(O[C@@H]1Cc2c(O)cc(O)cc2O[C@@H]1c1cc(O)c(O)c(O)c1)c1cc(O)c(O)c(O)c1	MEX-5 binding -84 (no result: MCL1 BIM primary, eLon inh, Bcl-xL primary, GLD-1 TGE inh)
CN(Cc1ccc(Cl)cc1)C(=O)CNC(=O)C12CC3CC(CC(C3)C1)C2	none (no result: MEX-5 binding, EBV gp42 inh)
COc1ccccc1CNC(=O)CCC1N=C2c3ccccc3N=C(SCC(=O)NCC3CCCO3)N2C1=O (stereo unspecified)	none (no result: EBV gp42 inh)
O=C(Nc1nc2n(n1)C(c1ccc(F)cc1)CC(c1ccccc1)N2)c1ccco1 (stereo unspecified)	none
CCOC(=O)/C=c1\s/c(=C\c2ccc3cc(OC)ccc3c2)c(=O)n1CC(=O)NCC1CCCO1 (stereo unspecified)	MEX-5 binding -47
Cc1cccn2c(=O)c(C=C(C#N)C#N)c(N3CCN(c4cccc(Cl)c4)CC3)nc12	MCL1 BIM primary 43, Bcl-xL primary 39 (no result: EBV gp42 inh)
COc1ccc2oc(C(=O)OC(C)C(=O)NC3(C#N)CCCCC3)c(C)c2c1 (stereo unspecified)	none (no result: EBV gp42 inh)
COc1ccc(-c2cn(-c3ccccc3)c3[n+]2CCS3)cc1	none
Nc1ccc(Br)c2c1C(=O)c1ccccc1C2=O	MCL1 BIM primary 40, Bcl-xL primary 46 (no result: eLon inh)
O=C(Nc1ccnn1C1CCN(CC2CC=CCC2)CC1)c1ccccc1 (stereo unspecified)	MEX-5 binding -27 (no result: MCL1 BIM primary, Bcl-xL primary, EBV gp42 inh, GLD-1 TGE inh)
CCOC(=O)c1cc(C#N)c(SCC(N)=O)[nH]c1=O	Bcl-xL primary 38
O=C(O)c1cccc(S(=O)(=O)N(Cc2ccccc2)c2cccc(C(F)(F)F)c2)c1	none (no result: EBV gp42 inh)
Fc1ccc(Br)cc1C1C=C(c2ccc(Br)cc2)Nc2ncnn21 (stereo unspecified)	none
Cc1cc(=O)c(C(=O)c2ccccc2)c(C)o1	Bcl-xL primary 37 (no result: EBV gp42 inh)
Cc1cccc(N=Nc2c(C)c(C#N)c(O)[nH]c2=O)c1	none
Cc1ccsc1/C=C/C1=Cc2c(sc(NC(=O)CSc3n[nH]c(N)n3)c2C#N)C(C)(C)C1	GLD-1 TGE inh 73
O=C(N/N=C/c1ccc(O)c(O)c1)N/N=C/c1ccc(O)c(O)c1	MEX-5 binding -39 (no result: MCL1 BIM primary, Bcl-xL primary, EBV gp42 inh, GLD-1 TGE inh)
CCc1ccc(/C=C2/SC(=S)N(CCC(=O)Nc3ccc(C(=O)O)cc3)C2=O)cc1	Bcl-xL primary 189.4 (no result: EBV gp42 inh)
CC(=O)NC12CC3CC(C1)CC(C(=O)OCC(=O)Nc1ncc(Cl)c(C)c1Cl)(C3)C2	Bcl-xL primary 37
CC1C(=O)NN=C1C(=O)N/N=C/c1ccco1 (stereo unspecified)	MEX-5 binding -26
COc1ccc(N=CC2=C(Nc3ccc(OC)cc3)c3c(C)nn(-c4ccccn4)c3CC2)cc1	MCL1 BIM primary active, Bcl-xL primary active, GLD-1 TGE inh active (no result: eLon inh, MEX-5 binding, EBV gp42 inh)
COc1ccc(C(=O)NCCCCNC(=O)c2ccc(OC)c(OC)c2)cc1OC	none (no result: EBV gp42 inh)
COc1ccc(N2C(=O)[C@@H]3[C@H](C2=O)[C@H]2c4ccccc4C=CN2[C@@H]3C(C)=O)cc1	Bcl-xL primary 34, EBV gp42 inh 54 (no result: MEX-5 binding)
O=c1c2ccccc2c(C=Nc2ccccc2O)c(O)n1-c1nccs1	Bcl-xL primary 37
CCc1nc2c(OCCOc3ccc(F)cc3)cccn2c1N(C)C(=O)CC(C)C	none (no result: MCL1 BIM primary, Bcl-xL primary, MEX-5 binding, EBV gp42 inh, GLD-1 TGE inh)
Clc1ccc(-c2nnc3sc(-c4ccc(Br)o4)nn23)cc1	GLD-1 TGE inh 58 (no result: MEX-5 binding)
COC(=O)c1ccc(OC(=O)/C=C/c2ccco2)cc1	none (no result: EBV gp42 inh)
CCCCN1C(=O)C2Cc3c([nH]c4ccccc34)CN2C1=S (stereo unspecified)	MEX-5 binding -28, EBV gp42 inh 52, GLD-1 TGE inh 45
O=C(O)Cn1nnc(-c2ccc(OCc3ccccc3)cc2)n1	none (no result: EBV gp42 inh)
CC1CC(C)CN(CCCNC(=O)C2CCCN(c3ncnc4c3nc3n4CCCCC3)C2)C1 (stereo unspecified)	GLD-1 TGE inh 41 (no result: EBV gp42 inh)
C=CCN1C(=O)S/C(=C\c2ccc(N3CCOCC3)cc2C)C1=O	MEX-5 binding -29
COc1ccc(C2C=C(c3ccc(Cl)cc3)Nc3nc(NC(C)=O)nn32)cc1 (stereo unspecified)	MCL1 BIM primary 158, Bcl-xL primary 139, EBV gp42 inh 106, GLD-1 TGE inh 119 (no result: eLon inh, MEX-5 binding)
N#CC(C#N)=C1C=C2C=C(N3CCOCC3)CCC2CC1 (stereo unspecified)	MEX-5 binding inconclusive (no result: MCL1 BIM primary, Bcl-xL primary, GLD-1 TGE inh)
Cc1ccc(N=Cc2sc(O)c3ccccc23)c(C)c1	MEX-5 binding -31
N#CC(C(=O)NCCc1ccccc1)c1nc2ccccc2nc1N1CCCCC1 (stereo unspecified)	MEX-5 binding inconclusive
